Assay results as given in PubChem BioAssay (NCATS).
Several values for one entry are separate records, joined by “and”; a condition that tells them apart may be missing. Equal entries are not always repeated. Records with an inconclusive call do not appear. Activity calls are given as the source filed them. Calls come from the whole dose curve; as a rule, active = well fitted curve in the direction sought with a large enough effect; inconclusive = small, poorly fitted or top-dose-only effect, or another doubt; inactive = no such curve, though single readings can be large; an effect the other way counts as inactive or inconclusive.

Key:
TAB109 = assay: qHTS profiling for inhibitors of Plasmodium falciparum proliferation (AID 504749); note: nearly all actives have a fitted effect of over 60% in size; note: potency is the fitted concentration of half-maximal effect; conditions: P. falciparum in erythrocytes, SYBR Green DNA, 72 h; series mostly up to 28.7 µM
Method in brief: (§1)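 In a 72 h erythrocytic culture (37 C, humidified, 5% CO2) at 2.5% hematocrit and 0.3% starting parasitemia, compounds were tested; SYBR Green I in detergent lysis buffer stained parasite DNA overnight.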

TAB113 = assay: as above; conditions: P. falciparum in erythrocytes, SYBR Green DNA, 72 h; series mostly up to 28.7 µM
Method in brief: as §1

TAB165 = assay: as above; conditions: P. falciparum in erythrocytes, SYBR Green DNA, 72 h; series mostly up to 28.7 µM
Method in brief: as §1

W2 = assay: as above; conditions: P. falciparum in erythrocytes, SYBR Green DNA, 72 h; series mostly up to 28.7 µM
Method in brief: as §1

CRL-7250 = normal cell line; assay: Cytotoxic Profiling of Annotated Libraries Using Quantitative High-Throughput Screening (AID 1296008); conditions: Five cell lines viability, CellTiter-Glo ATP luminescence, 48-72 h; max response: stronger effect = lower value; note: nearly all actives have a fitted effect of over 60% in size; note: potency is the fitted concentration of half-maximal effect; for max response: % is set by controls: 0 for no effect and ±100 for the full control effect
Method in brief: (§2)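 Cytotoxicity was measured as CellTiter-Glo ATP luminescence, read after 10 min at room temperature. Compound treatment of the cells lasted 48 or 72 hr at 37 degrees Celsius in a qHTS format.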

HEK293 = assay: as above; conditions: Five cell lines viability, CellTiter-Glo ATP luminescence, 48-72 h; max response: stronger effect = lower value
Method in brief: as §2

HaCat [1] = assay: as above; conditions: Five cell lines viability, CellTiter-Glo ATP luminescence, 48-72 h; max response: stronger effect = lower value
Method in brief: as §2

KB-3-1 = assay: as above; conditions: Five cell lines viability, CellTiter-Glo ATP luminescence, 48-72 h; max response: stronger effect = lower value
Method in brief: as §2

NIH3T3 [2] = assay: as above; conditions: Five cell lines viability, CellTiter-Glo ATP luminescence, 48-72 h; max response: stronger effect = lower value
Method in brief: as §2

HACAT [3] = assay: qHTS assay to identify novel small-molecules to repurpose for Merkel cell carcinoma treatment (AID 1296009); conditions: MCC and control cell lines, CellTiter-Glo viability, 72 h; at 44.8 µM (top of the series) unless noted; note: nearly all actives have a fitted effect of over 60% in size
Method in brief: (§3)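 Cell viability measured by CellTiter-Glo following 72 hr compound treatment at 37 degree celsius, with NPC and MIPE libraries tested in 8- and 11-point concentration series.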

MCC-13 = assay: as above; conditions: MCC and control cell lines, CellTiter-Glo viability, 72 h; series mostly up to 46 µM
Method in brief: as §3

MCC-26 = assay: as above; conditions: MCC and control cell lines, CellTiter-Glo viability, 72 h; series mostly up to 46 µM
Method in brief: as §3

MKL-1 = assay: as above; conditions: MCC and control cell lines, CellTiter-Glo viability, 72 h; series mostly up to 46 µM
Method in brief: as §3

MKL-2 = assay: as above; conditions: MCC and control cell lines, CellTiter-Glo viability, 72 h; series mostly up to 46 µM
Method in brief: as §3

NIH3T3 [4] = assay: as above; conditions: MCC and control cell lines, CellTiter-Glo viability, 72 h; at 44.8 µM (top of the series) unless noted
Method in brief: as §3

UISO = assay: as above; conditions: MCC and control cell lines, CellTiter-Glo viability, 72 h; series mostly up to 46 µM
Method in brief: as §3

WaGa = assay: as above; conditions: MCC and control cell lines, CellTiter-Glo viability, 72 h; series mostly up to 46 µM
Method in brief: as §3

C33A = assay: Primary qHTS to identify gynecologic anti-cancer compounds using libraries of approved drugs and bioactive compounds (AID 1345084); conditions: Gynecologic cancer cell panel viability, ATPlite luminescence, 48 h; series mostly up to 57.5 µM; note: % is set by controls: 0 for no effect and ±100 for the full control effect; nearly all actives have a fitted effect of over 55% in size
Method in brief: (§4)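 In this quantitative HTS, cell killing is estimated from loss of ATP-dependent luciferase light. Cells see five compound concentrations over a 48 h exposure.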

HEK293T = assay: qHTS assay to identify novel small-molecules to repurpose for Merkel cell carcinoma treatment (AID 1296009); conditions: MCC and control cell lines, CellTiter-Glo viability, 72 h; at 44.8 µM (top of the series) unless noted; note: nearly all actives have a fitted effect of over 60% in size
Method in brief: as §3

CAOV3 = assay: Primary qHTS to identify gynecologic anti-cancer compounds using libraries of approved drugs and bioactive compounds (AID 1345084); conditions: Gynecologic cancer cell panel viability, ATPlite luminescence, 48 h; series mostly up to 57.5 µM; note: % is set by controls: 0 for no effect and ±100 for the full control effect; nearly all actives have a fitted effect of over 55% in size
Method in brief: as §4

Cc1ccc(NC(=O)c2ccc(CN3CCN(C)CC3)cc2)cc1Nc1nccc(-c2cccnc2)n1
inactive: max response (CRL-7250) -2.19% | outcome (HaCat [1]) | max response (KB-3-1) -0.677% and -9.97% and -10.5% | max response (NIH3T3 [2]) -15.2% | outcome (NIH3T3 [2]) | outcome (HACAT [3]) | Potency (MCC-13) | Potency (MCC-26) | Potency (MKL-1) | Potency (MKL-2) | outcome (NIH3T3 [4]) | Potency (UISO) | Potency (WaGa) | Potency (C33A)
active: Potency (TAB109) 10 µM | Potency (TAB113) 12.6 µM | Potency (TAB165) 11.2 µM | Potency (W2) 6.01 µM | Potency (HEK293) 18.7 µM and 21.1 µM and 11.6 µM

CC(C)(S)[C@@H](N)C(=O)O
inactive: Potency (TAB109) | Potency (TAB113) | Potency (TAB165) | Potency (W2) | max response (CRL-7250) 1.05% | max response (HEK293) 2.4% | outcome (HaCat [1]) | max response (KB-3-1) 2.35% and 8.6% | outcome (NIH3T3 [2]) | outcome (HACAT [3]) | Potency (MCC-13) | Potency (MCC-26) | Potency (MKL-1) | Potency (MKL-2) | outcome (NIH3T3 [4]) | Potency (UISO) | Potency (WaGa)

Nc1ccn([C@@H]2O[C@H](CO)[C@@H](O)C2O)c(=O)n1 (some centres not stated)
inactive: Potency (TAB109) | Potency (TAB113) | Potency (TAB165) | outcome (CRL-7250) | outcome (HEK293) | outcome (HaCat [1]) | max response (KB-3-1) 21.2% | outcome (KB-3-1) | outcome (NIH3T3 [2]) | outcome (HACAT [3]) | outcome (HEK293T) | Potency (MCC-13) | Potency (MCC-26) | Potency (MKL-1) | Potency (MKL-2) | outcome (NIH3T3 [4]) | Potency (UISO) | Potency (WaGa)

CCOC(=O)c1c(C)n(C)c2ccc(O)cc12
inactive: Potency (TAB109) | Potency (TAB113) | Potency (TAB165) | Potency (W2) | max response (CRL-7250) 3.97% and 0.808% | max response (HEK293) 0.41% and 2.4% | max response (HaCat [1]) 4.97% | outcome (HaCat [1]) | max response (KB-3-1) -7.66% and 1.23% | max response (NIH3T3 [2]) -5.37% | outcome (NIH3T3 [2]) | outcome (HACAT [3]) | Potency (MCC-13) | Potency (MCC-26) | Potency (MKL-1) | Potency (MKL-2) | outcome (NIH3T3 [4]) | Potency (UISO) | Potency (WaGa) | Potency (C33A) | Potency (CAOV3)

Cc1nccn1CC1CCc2c(c3ccccc3n2C)C1=O (configuration not stated)
inactive: max response (CRL-7250) -48.9% and -2.23% and -14.6% | max response (HEK293) -1.64% and -12.7% and -0.203% | max response (HaCat [1]) -3.6% and 4.03% | outcome (HaCat [1]) | max response (NIH3T3 [2]) -4.36% and -4.32% and -0.458% | outcome (HACAT [3]) | Potency (MCC-13) | Potency (MCC-26) | Potency (MKL-1) | Potency (MKL-2) | Potency (UISO) | Potency (WaGa) | Potency (C33A) | Potency (CAOV3)

CC1Cc2ccccc2N1NC(=O)c1ccc(Cl)c(S(N)(=O)=O)c1 (configuration not stated)
inactive: max response (CRL-7250) -6.14% and 4.23% | max response (HEK293) 0.791% and 0.879% | max response (HaCat [1]) -11.1% | outcome (HaCat [1]) | max response (KB-3-1) -19.1% and -17.8% and -4.71% | max response (NIH3T3 [2]) 3.24% and 4.11% | outcome (HACAT [3]) | Potency (MCC-13) | Potency (MCC-26) | Potency (MKL-1) | Potency (MKL-2) | Potency (UISO) | Potency (WaGa) | Potency (C33A)

NC(=O)Cc1cccc(C(=O)c2ccccc2)c1N
inactive: max response (CRL-7250) -2.24% and -8.84% | max response (HEK293) -0.043% and -1.4% | max response (HaCat [1]) -6.4% | outcome (HaCat [1]) | max response (KB-3-1) -8.75% | max response (NIH3T3 [2]) 1.53% and -19% | outcome (HACAT [3]) | Potency (MCC-13) | Potency (MCC-26) | Potency (MKL-1) | Potency (MKL-2) | Potency (UISO) | Potency (WaGa) | Potency (C33A)

COCCCOc1ccnc(CS(=O)c2nc3ccccc3[nH]2)c1C (configuration not stated)
active: Potency (W2) 1.07 µM
inactive: Potency (TAB109) | Potency (TAB113) | outcome (CRL-7250) | max response (HEK293) 1.81% | max response (HaCat [1]) -2% | outcome (HaCat [1]) inactive; activator | max response (KB-3-1) -10% | outcome (KB-3-1) | max response (NIH3T3 [2]) -12.1% and 2.17% | outcome (NIH3T3 [2]) | outcome (HACAT [3]) inactive; activator | Potency (MCC-13) | Potency (MCC-26) | Potency (MKL-1) | Potency (MKL-2) | outcome (NIH3T3 [4]) | Potency (UISO) | Potency (WaGa) | Potency (C33A)

C[C@H](Cn1cnc2c(N)ncnc21)OCP(=O)(O)O
inactive: Potency (TAB109) | Potency (TAB113) | Potency (TAB165) | Potency (W2) | max response (CRL-7250) 3.36% | outcome (HEK293) | outcome (HaCat [1]) | outcome (KB-3-1) | outcome (NIH3T3 [2]) | outcome (HACAT [3]) | outcome (HEK293T) | Potency (MCC-13) | Potency (MCC-26) | Potency (MKL-1) | Potency (MKL-2) | outcome (NIH3T3 [4]) | Potency (UISO) | Potency (WaGa)

CCC(C)(Oc1ccc(C2(c3ccc(OC(C)(CC)C(=O)O)cc3)CCCCC2)cc1)C(=O)O (configuration not stated)
inactive: Potency (TAB113) | Potency (TAB165) | Potency (W2) | max response (CRL-7250) -2.28% and 2.61% | max response (HEK293) -7.29% and -0.679% | outcome (HaCat [1]) | max response (KB-3-1) -0.0453% and 5.37% | outcome (KB-3-1) | max response (NIH3T3 [2]) -0.924% | outcome (NIH3T3 [2]) | outcome (HACAT [3]) | Potency (MCC-13) | Potency (MCC-26) | Potency (MKL-1) | Potency (MKL-2) | outcome (NIH3T3 [4]) | Potency (UISO) | Potency (WaGa) | Potency (C33A)

OC(CN1CCN(c2cccc(Cl)c2)CC1)C(c1ccccc1)c1ccccc1 (configuration not stated)
inactive: max response (CRL-7250) -4.87% | max response (HaCat [1]) -65.8% and -1.92% | max response (KB-3-1) -12.1% and -1.2% | max response (NIH3T3 [2]) -14.3% | outcome (NIH3T3 [2]) | Potency (MCC-13) | Potency (MCC-26) | Potency (MKL-1) | outcome (NIH3T3 [4]) | Potency (UISO) | Potency (WaGa) | Potency (C33A)
active: Potency (HEK293) 9.35 µM
